In the library only some 2.4% were active in any assay of this set; here they are far more common.
POLH inh – qHTS for Inhibitors of Polymerase Eta. DNA polymerase eta (Homo sapiens), Q9Y253. recombinant Pol eta, fluorescent DNA replication assay. Potency, µM (highest dose often 114 µM), for the others: top-dose activity change, negative = inhibition, usual class: inhibitors. actives 1.2% (n = 390,000). AID 588591, 2011; note: % is set by controls: 0 for no effect and ±100 for the full control effect
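Pol eta at 10 nM preincubated with compounds 15 min at room temperature; reaction started with fluorescent substrate (50 nM final) and read kinetically at 0 and 10 min.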
POLB inh – qHTS Assay for Inhibitors of DNA Polymerase Beta | Pol beta primer extension/strand displacement, fluorescence kinetic | P06746 | AID 485314, 2010 | actives 1.3% (n = 340,000) | Potency, µM (series often up to 114 µM), inactives show at the top dose activity change, negative = inhibition, actives largely listed as inhibitors; note: % is set by controls: 0 for no effect and ±100 for the full control effect
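Human Pol beta at 10 nM; strand-displacement substrate 50 nM final. Compound exposure 15 min at room temperature before start, reaction 10 min at room temperature.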
POLK inh – qHTS for Inhibitors of Polymerase Kappa; purified Pol kappa, fluorescent DNA synthesis assay, 10 min; actives 0.53% (n = 400,000); AID 588579, 2011; Potency, µM (doses to about 107 µM), without a hit: top-dose activity, negative = inhibition, actives largely listed as inhibitors; note: % is set by controls: 0 for no effect and ±100 for the full control effect
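Fluorescent qHTS in 1536-well format: enzyme (10 nM) and compound sat 15 min at room temperature before 50 nM substrate (final) was added. Signal taken at 0 and 10 min; no-enzyme buffer wells were negative controls.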
POLI inh – qHTS for Inhibitors of Polymerase Iota | actives 1% (n = 390,000) | DNA polymerase iota (Homo sapiens), Q9UNA4 | Pol iota fluorescent replication assay, 10 min | Potency, µM (series often up to 115 µM), without a hit: at the highest dose activity, negative = inhibition, hits mostly inhibitors
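Pol iota at 10 nM preincubated 15 min with compounds at room temperature; reaction started with fluorescent substrate, 50 nM final. Fluorescence read kinetically at 0 and 10 min; buffer-only wells as negative control.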
L3MBTL1 inh – qHTS Assay for the Inhibitors of L3MBTL1; AID 485360, 2010; Potency, µM (highest dose often 57.1 µM), inactives show top-dose activity, negative = inhibition, hits mostly inhibitors; actives 0.66% (n = 230,000); AlphaScreen L3MBTL1–H3K9me1 peptide binding; note: % is set by controls: 0 for no effect and ±100 for the full control effect; nearly all actives have a fitted effect of over 60% in size
Target sequence (Q9Y468 whole entry, looked up): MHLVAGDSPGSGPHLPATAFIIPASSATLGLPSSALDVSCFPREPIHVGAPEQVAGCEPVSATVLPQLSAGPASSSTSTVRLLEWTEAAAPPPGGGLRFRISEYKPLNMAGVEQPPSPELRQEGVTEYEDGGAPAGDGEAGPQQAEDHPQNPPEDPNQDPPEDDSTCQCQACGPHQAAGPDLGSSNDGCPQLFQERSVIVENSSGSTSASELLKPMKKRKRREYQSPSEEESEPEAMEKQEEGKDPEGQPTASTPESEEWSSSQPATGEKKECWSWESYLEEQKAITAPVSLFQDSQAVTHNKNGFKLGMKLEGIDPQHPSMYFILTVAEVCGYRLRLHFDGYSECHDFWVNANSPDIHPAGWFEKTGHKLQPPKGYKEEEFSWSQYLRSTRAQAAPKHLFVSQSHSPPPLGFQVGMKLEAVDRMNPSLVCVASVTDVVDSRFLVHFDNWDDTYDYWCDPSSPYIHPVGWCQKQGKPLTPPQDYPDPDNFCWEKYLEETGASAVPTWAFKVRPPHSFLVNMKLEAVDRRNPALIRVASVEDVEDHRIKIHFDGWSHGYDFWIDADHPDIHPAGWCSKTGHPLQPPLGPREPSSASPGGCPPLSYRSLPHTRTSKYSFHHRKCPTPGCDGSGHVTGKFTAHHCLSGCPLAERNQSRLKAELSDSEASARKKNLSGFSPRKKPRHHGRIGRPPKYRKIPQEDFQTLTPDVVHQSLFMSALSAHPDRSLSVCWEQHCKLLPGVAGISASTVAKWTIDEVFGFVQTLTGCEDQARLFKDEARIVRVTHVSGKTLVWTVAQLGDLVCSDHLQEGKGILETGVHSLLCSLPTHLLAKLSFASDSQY
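L3MBTL1 (50 nM) pre-complexed 30 min with biotinylated H3(1-15)K9me1 peptide (75 nM), then compounds added for 30 min at room temperature; AlphaScreen streptavidin donor/nickel chelate acceptor beads (10 ug/mL final) read after 30 min dark incubation.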
PGK validate – qHTS for inhibitors of Phosphogylcerate Kinase: Hit Validation Screen. Potency, µM (titrated, usually from 57.5 µM), inactives show top-dose activity change, negative = inhibition, actives largely listed as inhibitors. AID 686980, 2013. TbPGK coupled GAPDH assay, Kinase-Glo luminescence. actives 79% (n = 500). shares compounds with POLK inh; note: % is set by controls: 0 for no effect and ±100 for the full control effect; nearly all actives have a fitted effect of over 65% in size
POLI cherry-pick – qHTS for Inhibitors of Polymerase Iota: Confirmatory Assay for Cherry-picked Compounds; Potency, µM, most hits filed as inhibitors; AID 720496, 2013; actives 77% (n = 1,500); Pol iota primer extension, TAMRA/BHQ fluorescence; shares compounds with POLK inh
An asterisk follows results filed as active; [ ] = remark or other dose. Calls come from the whole dose curve; as a rule, active = well fitted curve in the direction sought with a large enough effect; inconclusive = small, poorly fitted or top-dose-only effect, or another doubt; inactive = no such curve, though single readings can be large; an effect the other way counts as inactive or inconclusive. Potency is the fitted concentration of half-maximal effect.

`O=C(CN1C(=O)/C(=C2\SC(=S)N(CCS(=O)(=O)O)C2=O)c2ccccc21)Nc1cccc(Br)c1` gave POLH inh inconclusive, POLB inh inconclusive, POLK inh inconclusive, POLI inh inconclusive and PGK validate 15µM*.
O=C(c1ccccc1)c1ccc(O)c(O)c1O was read as POLH inh 8.9µM*, POLK inh 22µM*, POLI inh 28µM* and PGK validate 5.8µM*.
For CCOc1cc(/C=C2/C(=N)N3OC(C)=CC3=NC2=O)ccc1OC(=O)c1ccco1 the results were POLH inh -6%, POLB inh -6%, POLK inh -7%[60.1 µM] and POLI inh -2%.
Screening CC(C)(C)OC(=O)N1CCC(c2c(C(=O)NCCN3CCOCC3)cnn2-c2cccc(F)c2)CC1 returned POLH inh 1%, POLB inh 2%, POLK inh -9% and POLI inh 13%.
`CC(=O)Nc1ccc(S(=O)(=O)N2CCC(N3CCN(Cc4ccc(C)cc4)C(=O)C3=O)CC2)cc1` gave POLH inh inconclusive, POLB inh 45µM*, POLK inh -38%, POLI inh 79µM* and POLI cherry-pick inconclusive.
Screening Fc1ccccc1Nc1nc2ccccc2o1 returned POLH inh 0%, POLB inh 0%, POLK inh -6%, POLI inh 9% and PGK validate 18µM*.
Screening CCc1ccccc1NNC(=O)c1sccc1Cl returned POLK inh -2% and POLI inh 14%.
`COc1cc(/C=C2\SC(=Nc3ccccc3)N(Cc3ccco3)C2=O)ccc1OC(C)C(=O)O` (configuration not stated) gave POLH inh -12%, POLB inh -3%, POLK inh -10%, POLI inh -10% and L3MBTL1 inh -12%.
`Cc1ccc(/C=N/N2CCCCC2)o1` gave POLH inh -9%, POLB inh 4%, POLK inh -9%, POLI inh -5% and PGK validate 0%.
CCOC(=O)[C@@H]1[C@H]2COc3ccc(Br)cc3[C@@H]2N2C(=O)N(c3cccc(Cl)c3)C(=O)[C@@]12C was read as POLH inh 0%, POLK inh -8%, POLI inh 1% and L3MBTL1 inh -2%.
`CCc1nn2c(=O)cc(COc3cccc(NC(=O)c4ccco4)c3)nc2s1` gave POLH inh inconclusive, POLB inh inconclusive, POLK inh inconclusive, POLI inh 50µM* and POLI cherry-pick inconclusive.
For COC(=O)N1CCC2(CC1)CN(C(=O)Nc1ccc(OC)cc1)C2 the results were POLK inh 3%[60.1 µM].
Screening NN1C(=O)c2cccc3c(C(=O)O)ccc(c23)C1=O returned POLH inh inconclusive, POLB inh 11%, POLK inh -3%, POLI inh -15% and L3MBTL1 inh 2%.
For COc1ccc(-n2nc(C(=O)Nc3ccc(OC)c(OC)c3)c3c4ccccc4n(C)c3c2=O)cc1 the results were POLH inh inconclusive, POLB inh -22%, POLK inh -10%, POLI inh inconclusive and POLI cherry-pick 4.7*.
Screening CC(=O)c1ccc(OCc2cn(CC(=O)c3ccc(O)cc3)nn2)c(C)c1 returned POLH inh -15%.
